Reference: PubChem BioAssay (NCATS)
Inconclusive results are not listed. Active and inactive are the calls of the source. Unless noted, how the calls were made is not given here.

Assays:
[1] = qHTS profiling of the MIPE4 collection as inhibitors of Plasmodium falciparum (3D7) proliferation (AID 743344);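 further: scaled between DMSO vehicle wells and 0.29 µM artemisinin as full inhibition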; conditions: P. falciparum 3D7 in erythrocytes, SYBR Green DNA fluorescence, 72 h; at 28.5 µM unless noted
Procedure, shortened: (§1)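 Erythrocytes infected with P. falciparum (0.3% parasitemia, 2.5% hematocrit) incubated with compounds 72 h at 37 C, 5% CO2. Lysis with saponin/Triton buffer containing SYBR Green I, overnight at room temperature in the dark; DNA fluorescence (485/535 nm) normalised to 0.29 uM artemisinin and DMSO.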

[2] = qHTS profiling of the MIPE4 collection as inhibitors of Plasmodium falciparum (DD2) proliferation (AID 743345); conditions: P. falciparum Dd2 in erythrocytes, SYBR Green DNA, 72 h; at 28.5 µM unless noted
Procedure, shortened: as §1

[3] = qHTS profiling of the MIPE4 collection as inhibitors of Plasmodium falciparum (DD2) proliferation (Rep 2) (AID 743346); conditions: P. falciparum Dd2 in erythrocytes, SYBR Green DNA, 72 h; at 28.5 µM unless noted
Procedure, shortened: as §1

[4] = qHTS profiling of the MIPE4 collection as inhibitors of Plasmodium falciparum (HB3) proliferation (AID 743347);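 further: plate controls were DMSO vehicle wells for no effect and artemisinin wells for full effect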; conditions: P. falciparum HB3 in erythrocytes, SYBR Green DNA, 72 h; at 28.5 µM unless noted
Procedure, shortened: as §1

[5] = High-throughput drug toxicity screening in the BPDCN cell line Gen2.2 (AID 1224824); conditions: Gen2.2 BPDCN cells; at 45.8 µM (top of the series) unless noted;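 further: cells exposed to compounds for 48 h before reading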
Procedure, shortened: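 Seed 500 exponentially growing Gen2.2 cells/well; add compounds by pin tool; incubate 48 h, 37 °C, 5% CO2; add CellTiter-Glo, 15 min RT; read luminescence. % activity vs DMSO (100%) and bortezomib (0%).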

[6] = High-throughput drug toxicity screening in the BPDCN cell line Cal-1 (AID 1224825); conditions: Cal-1 BPDCN cell viability, qHTS; at 45.8 µM (top of the series) unless noted
Procedure, shortened: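 Exponentially growing Cal-1 cells, 500 per well in phenol red-free RPMI with 10% FBS, were exposed to compounds for 48 h at 37 °C, 5% CO2. Viability was read by CellTiter-Glo luminescence and normalised to DMSO (100%) and 9.2 uM bortezomib (0%).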

[7] = qHTS assay for measurement of the activity of small molecule inhibitors on Zika virus induced Caspase-3 activity in human iPSC derived neural progenitor cells (hNPCs) (AID 1224857; active means well fitted curve in the direction sought with a large enough effect; an effect the other way counts as inactive or inconclusive; further: % of control where 0% means no effect; nearly all actives have a fitted effect of over 65% in size)
Procedure, shortened: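 Percent inhibition of virus-induced caspase-3/7 luminescence (Caspase-Glo), scaled between uninfected cells and Zika-infected cells. hNPCs received compound 1 hr before ZIKV at 2 FFU/cell, with 6 hours infection at 37 C.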

[8] = qHTS assay for measurement of the activity of small molecule inhibitors on Zika virus induced Caspase-3 activity in human astrocytoma cells (AID 1224859; active means well fitted curve in the direction sought with a large enough effect; an effect the other way counts as inactive or inconclusive;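 further: plate controls were ZIKV-infected untreated cells for no effect and uninfected cells for full effect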)
Procedure, shortened: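 Luminescent caspase-3/7 read-out (30 min reagent, room temperature) in human SNB-19 cells infected 6 h with ZIKV (2 FFU/cell) after 1 h compound pre-incubation; Data were normalised to uninfected and infected wells.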

[9] = qHTS Screen of the MIPE 4.0 Collection Against Ewings Sarcoma (RDES) (AID 1259252; active means well fitted curve in the direction sought with a large enough effect; an effect the other way counts as inactive or inconclusive; further: nearly all actives have a fitted effect of over 35% in size; further: potency means the concentration at half of the fitted maximal effect)
Procedure, shortened: (§2)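 Measured: ATP luminescence (CellTiter-Glo) 10 min after reagent addition, following 48 h drug treatment. Relative luciferase units converted to percent activity, with no-cell wells as full and DMSO wells as zero inhibition.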

[10] = Identifying Small Molecule Inhibitors of Pancreatic Cancer Stem Cells (Panc1, Adherent) (AID 1259362; active means well fitted curve in the direction sought with a large enough effect; an effect the other way counts as inactive or inconclusive;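 further: compound exposure lasted 48 h before the viability read; plate controls were DMSO-treated cells for no effect and cell-free media wells for full effect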); conditions: Potency: viability
Procedure, shortened: (§3)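 After a 4 h attachment period, compounds were pinned into wells and cultures held 48 h under standard incubator conditions. Viability was then measured as CellTiter-Glo luminescence following 10 min at room temperature.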

[11] = qHTS Screen of the MIPE 4.0 Collection Against Ewings Sarcoma (TC32) (AID 1259256; active means well fitted curve in the direction sought with a large enough effect; an effect the other way counts as inactive or inconclusive; further: nearly all actives have a fitted effect of over 45% in size; further: potency means the concentration at half of the fitted maximal effect)
Procedure, shortened: as §2

[12] = qHTS profiling for inhibitors of Plasmodium falciparum (DD2) proliferation (AID 743323); conditions: lower = more inhibition; at 28.7 µM (top of the series) unless noted
Procedure, shortened: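 1536-well qHTS; infected RBCs 0.3% parasitemia/2.5% Hct final; cpd 72 h 37 C 5% CO2; lysis buffer + SYBR Green I, o/n RT dark; FI 485/535; norm. to 0.29 uM artemisinin and DMSO, plate-stack corrected.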

[13] = qHTS profiling for inhibitors of Plasmodium falciparum (HB3) proliferation (AID 743324; active means well fitted curve in the direction sought with a large enough effect; an effect the other way counts as inactive or inconclusive;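 further: 100% = DMSO vehicle wells and 0% = artemisinin-treated control wells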); conditions: Plasmodium falciparum HB3 blood-stage proliferation; at 28.7 µM (top of the series) unless noted
Procedure, shortened: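 P. falciparum HB3 grown in erythrocytes (0.3% parasitemia, 2.5% hematocrit final) with compound for 72 h at 37 C, 5% CO2. Parasite DNA detected by SYBR Green after saponin/triton lysis overnight; normalized to 0.29 uM artemisinin and DMSO.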

[14] = qHTS Screen of the MIPE 4.0 Collection Against Ewings Sarcoma (TC71) (AID 1259253; active means well fitted curve in the direction sought with a large enough effect; an effect the other way counts as inactive or inconclusive; further: potency means the concentration at half of the fitted maximal effect; nearly all actives have a fitted effect of over 40% in size)
Procedure, shortened: as §2

[15] = qHTS Screen of the MIPE 4.0 Collection Against Ewings Sarcoma (EW8) (AID 1259255; active means well fitted curve in the direction sought with a large enough effect; an effect the other way counts as inactive or inconclusive; further: potency means the concentration at half of the fitted maximal effect; nearly all actives have a fitted effect of over 35% in size)
Procedure, shortened: as §2

[16] = Identifying Small Molecule Inhibitors of Pancreatic Cancer Stem Cells (A278, Adherent) (AID 1259361; active means well fitted curve in the direction sought with a large enough effect; an effect the other way counts as inactive or inconclusive; further: nearly all actives have a fitted effect of over 35% in size)
Procedure, shortened: as §3

| SMILES | parasite growth, % of DMSO control [1] | parasite growth remaining, % of DMSO control (lower = more inhibition) [2] | parasite growth, % of control (lower = inhibition) [3] | growth, % of control [4] | cell viability, % of control (lower = more cytotoxic) [5] | viability (% of control) [6] | Potency [7] | Potency [8] | Potency [9] | Potency [10] | Potency [11] | activity, percent of control [12] | remaining proliferation (% of control), lower = more inhibition [13] | Potency [14] | Potency [15] | IC50 (viability decrease) [16] |
| --- | --- | --- | --- | --- | --- | --- | --- | --- | --- | --- | --- | --- | --- | --- | --- | --- |
| CO[C@H]1C=CO[C@@]2(C)Oc3c(C)c(O)c4c(O)c(c(C=NN5CCN(C)CC5)c(O)c4c3C2=O)NC(=O)C(C)=CC=C[C@H](C)[C@H](O)[C@@H](C)[C@@H](O)[C@@H](C)[C@H](OC(C)=O)[C@H]1C | 5.51% [at 5.51 µM] | 11.4% [at 5.51 µM] | 10.3% [at 5.51 µM] | 3.06% [at 5.51 µM] | 73% [at 15.3 µM] | 41.4% [at 15.3 µM] | inactive | inactive | inactive | – | – | – | – | – | – | – |
| O=C(O)c1ccc(O)c2ncc(N3CCOCC3)cc12 | 15.1% | – | 16.8% | 11% | 110% | 100% | inactive | inactive | 26.4 µM (active) | inactive | – | – | – | – | – | – |
| Cc1cc(-c2ncc(CC(=O)Nc3ccc(-c4cnccn4)cn3)cc2C)ccn1 | 36.5% | 87.9% | 71.8% | 52.1% | 267% | 97% | inactive | inactive | 16.6 µM (active) | – | 23.5 µM (active) | – | – | – | – | – |
| CN(C)CC[C@H](CSc1ccccc1)Nc1ccc(S(=O)(=O)NC(=O)c2ccc(N3CCN(Cc4ccccc4-c4ccc(Cl)cc4)CC3)cc2)cc1[N+](=O)[O-] | 34% | – | 31.1% | 4.32% | 8.88% | 4.81% | inactive | inactive | – | – | 4.18 µM (active) | 9.74% | 41.4% | 16.6 µM (active) | 16.6 µM (active) | – |
| C=CC(=O)Nc1cccc(Sc2nc(Nc3ccc(N4CCN(C)CC4)cc3)ncc2Cl)c1 | 4.12% | – | 6.26% | 1.99% | 8.4% | 2.56% | inactive | inactive | 18.7 µM (active) | – | – | – | – | – | – | – |
| Cc1ccc2c(c1)c1c(n2CCc2ccc(C)nc2)CCN(C)C1 | 113% | 55.3% | 49.2% | 135% | 163% | 90.5% | inactive | inactive | inactive | – | – | – | – | – | – | – |
| CC(C)n1c(C=C[C@H](O)C[C@H](O)CC(=O)O)c(-c2ccc(F)cc2)c2ccccc21 | – | – | – | – | 9.81% | 66.9% | inactive | inactive | – | – | 2.35 µM (active) | – | – | 3.32 µM (active) | 9.35 µM (active) | 1.05 µM (active) |
| O=C1C(c2c(O)[nH]c3ccccc23)=Nc2ccccc21 | 90.1% | – | 73.7% | 98.4% | 52.3% | 68.6% | inactive | inactive | 0.469 µM (active) | – | 29.6 µM (active) | – | – | – | – | – |
| Cc1cccc(-c2[nH]c(C(C)(C)C)nc2-c2ccc3c(c2)OCO3)n1 | 9.08% | 19.7% | 10.1% | 8.33% | 235% | 17.9% | inactive | inactive | 8.33 µM (active) | – | 10.5 µM (active) | – | – | – | – | – |
| CO[C@H]1/C=C\O[C@@]2(C)Oc3c(C)c(O)c4c(O)c(c5c(nc6cc(C)ccn65)c4c3C2=O)NC(=O)C(C)=CC=C[C@H](C)[C@H](O)[C@@H](C)[C@@H](O)[C@@H](C)[C@H](OC(C)=O)[C@H]1C | 11% | 31.8% | 7.3% | 5.21% | 4.46% | 32.4% | inactive | inactive | inactive | – | inactive | – | – | – | – | – |
| CC=C(C(=CC)c1ccc(O)cc1)c1ccc(O)cc1 | 61.7% | 94.2% | 67.7% | 70.1% | 43.4% | 26.7% | inactive | inactive | 20.9 µM (active) | – | – | – | – | – | – | – |
| Cc1cc(C(C)Nc2ccccc2)c2nc(N3CCOCC3)cc(=O)n2c1 (stereo not drawn) | 11.8% | – | – | 15.4% | 47.8% | 62.3% | inactive | inactive | 23.5 µM (active) | – | 23.5 µM (active) | – | – | – | – | – |
| COc1cc2c(cc1OC)[C@@H]1Cc3ccc(OC)c(OC)c3CN1CC2 | 25.7% | 36.6% | 26.7% | 11.1% | 132% | 20.2% | inactive | inactive | 7.43 µM (active) | – | – | – | – | – | – | – |
| C[C@H]1O[C@@H](n2cc(F)c(=O)[nH]c2=O)[C@H](O)[C@H]1O | 22.6% | 13.5% | – | 53% | 170% | 28.4% | inactive | inactive | 18.7 µM (active) | – | 9.35 µM (active) | – | – | – | – | – |
| CO[C@H]1/C=C\O[C@@]2(C)Oc3c(C)c(O)c4c(O)c(c(C=NN5CCN(C6CCCC6)CC5)c(O)c4c3C2=O)NC(=O)C(C)=CC=C[C@H](C)[C@H](O)[C@@H](C)[C@@H](O)[C@@H](C)[C@H](OC(C)=O)[C@H]1C | 4.38% | 6.13% | 8.54% | 2.45% | 1.16% | 0.727% | inactive | inactive | 0.0418 µM (active) | – | inactive | – | – | – | – | – |
| NCc1c[nH]c(=S)n1[C@H]1CCc2c(F)cc(F)cc2C1 | 15.7% | 12.9% | 13.8% | 4.48% | 61.4% | 34.2% | inactive | inactive | – | – | 23.5 µM (active) | – | – | 20.9 µM (active) | 23.5 µM (active) | – |
| CC1CCN(c2cc(N3CCN(C)CC3)ccc2NC(=O)c2cc(C#N)c[nH]2)CC1 | 39.9% | 80.6% | 36.9% | 50.4% | 107% | 104% | inactive | inactive | 26.4 µM (active) | – | – | – | – | – | – | – |
| CSc1cccc(Nc2ncc3cc(-c4c(Cl)cccc4Cl)c(=O)n(C)c3n2)c1 | 5.72% | 13.9% | 9.88% | 9.92% | 288% | 34.2% | inactive | inactive | 0.0935 µM (active) | – | – | – | – | – | – | – |
| CNC1CCC(N(Cc2cccc(-c3ccncc3)c2)C(=O)c2sc3ccccc3c2Cl)CC1 (stereo not drawn) | 4.86% | 7.31% | 9.91% | 6.96% | 3.76% | 1.63% | inactive | inactive | 26.4 µM (active) | – | 20.9 µM (active) | – | – | – | – | – |
